Sampled rows, rich in hits. Any-hit rate of the full collection: about 5.7%.
hcDAF12 agonist: H. contortus DAF-12 nuclear receptor activators, primary screen, cell-based, luminescence, HEK293, lit1-tk-luc reporter; activation, % at 6.8 µM; HEK293 hcDAF-12 lit1-tk-luc reporter; 0% DMSO, 100% Δ7-dafachronic acid; 370,000 tested, 1.4% active;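 active = activation above the mean of all tested compounds plus 3 SD, cut at about 5.5% in these data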
AHR activator: AHR activators, primary screen, cell-based, luminescence, luciferase reporter, human. Aryl hydrocarbon receptor (Homo sapiens), P35869. AID 2796, 2010. activation, % at 5 µM. 320,000 tested, 2.5% active. AHR-responsive luciferase reporter cells; in the data active = activation above about 47%
hgDAF-12 ag: H. glycines DAF-12 receptor agonists, primary screen, cell-based, luminescence, HEK293, GAL4 fusion, UAS-luciferase; HEK293 GAL4-hgDAF12 UAS-luciferase reporter, agonist luminescence; normalized to butyrate control; 370,000 tested, 1.8% active; activation, % at 6.8 µM; AID 687014, 2013; Nuclear hormone receptor DAF-12 (Heterodera glycines), GAL4 fusion;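 active = activation above a cutoff set at the mean of all screened compounds plus 3 SD, cut at about 10% in these data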
DAX1 inh-1: DAX1 (NR0B1) inhibitors on StAR promoter, primary screen, cell-based, luminescence, SF-1 (NR5A1), full-length DAX-1; HEK293T StAR-luciferase reporter, SF-1/DAX-1 repression relief; inhibition, % at 6.8 µM; 370,000 tested, 1.1% active; AID 652010, 2013;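 active = inhibition above the mean over all tested compounds plus 3 SD, cut at about 3.6% in these data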;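 also: higher inhibition means more luminescence from relief of DAX-1 repression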
ssDAF12 agonist: S. stercoralis DAF-12 nuclear receptor activators, primary screen, cell-based, luminescence, HEK293, GRIP1 co-expression, lit1-tk-luc. Nuclear hormone receptor DAF-12 (Strongyloides stercoralis). HEK293 ssDAF-12/GRIP1 lit1-tk-luc reporter; % of 3 µM dafachronic acid response. activation, % at 6.8 µM. 370,000 tested, 1% active;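 active = activation above the mean over all tested compounds plus 3 SD, cut at about 0.9% in these data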
DAX1 inh-2: DAX1 (NR0B1) inhibitors, primary screen, cell-based, HEK293, Gal4-DAX1, luciferase luminescence; HEK293 Gal4-DAX1 luciferase reporter; inhibition, % at 6.75 µM; 340,000 tested, 0.99% active; AID 504766, 2011;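 active = inhibition above the mean over all tested compounds plus 3 SD, cut at about 4.2% in these data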;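 also: inhibition shows as a rise in luminescence from relieved DAX1 repression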
LXR ag: LXR agonists, Gal4 luciferase reporter, confirmation, counter-screen for hcDAF-12 agonist project, cell-based, luminescence, HEK293, H. contortus campaign. shares compounds with hcDAF12 agonist. HEK293 Gal4-LXR tk-luc reporter, 24 h; normalized: DMSO 0%, positive control 100%. activation, % at 6.8 µM. 3,400 tested, under 10 active;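 active = mean percent activation of the reporter above a cutoff set as the average over tested compounds plus their standard deviation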
hcDAF12 conf: H. contortus DAF-12 receptor agonists, confirmation, cell-based, luminescence, HEK293, lit1-tk-luc, triplicate. shares compounds with hcDAF12 agonist. HEK293 hcDAF-12 lit1-tk-luc reporter; % of Δ7-dafachronic acid response. AID 743032, 2013. 3,400 tested, 61% active. activation, % at 6.8 µM;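 active = mean activation across triplicate tests above the threshold derived from the earlier primary screen, cut at about 5.5% in these data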
Each line names hits and unclear results; the compound was inactive in the other large screens (follow-up assays come after a bar, where shown).

CCNC(=O)C1CCCN(C(=O)c2ccc3ccccc3c2)CC1 (stereo not given)	none (no result: AHR activator, DAX1 inh-2)
Cc1ccc(-c2nc(NCc3ccco3)c3ccccc3n2)cc1	hcDAF12 agonist 6.6, ssDAF12 agonist 0.9 | LXR ag inactive | hcDAF12 conf 5.7
Cc1cccc(C(=O)Nc2cc(Cl)ccc2-n2cncn2)c1[N+](=O)[O-]	none
CC(C)C(=O)Nc1ccc(NC(=O)c2ccccn2)cn1	hcDAF12 agonist 6.7 | LXR ag inactive | hcDAF12 conf inactive
c1ccc2cc(C3OCC4(CCCC4)CO3)ccc2c1	none (no result: AHR activator)
CC(=O)Nc1sc2c(c1-c1nc3ccccc3s1)CCN(C(C)C)CC2	hcDAF12 agonist 13, ssDAF12 agonist 1.1 (no result: AHR activator, DAX1 inh-1, DAX1 inh-2) | LXR ag inactive | hcDAF12 conf 15
Cc1cccn2cc(-c3c[nH]c4ccccc34)nc12	hcDAF12 agonist 6.9, AHR activator 59, hgDAF-12 ag 13, ssDAF12 agonist 0.9, DAX1 inh-2 4.8 | LXR ag inactive | hcDAF12 conf 10.0
Cc1cc(NC(=O)COc2ccccc2C)no1	none
Oc1ccccc1-c1cc(-c2ccco2)[nH]n1	hcDAF12 agonist 7.6, hgDAF-12 ag 11.7 | LXR ag inactive | hcDAF12 conf 9.2
Cc1[nH]n(-c2ccccc2)c(=O)c1C(C[N+](=O)[O-])c1ccc(Cl)cc1 (stereo not given)	hcDAF12 agonist 6.9 | LXR ag inactive | hcDAF12 conf inactive
COc1cc(C=C2C(=O)OC(C)(C)OC2=O)ccc1OCC(=O)Nc1ccccc1	hcDAF12 agonist 7.1 | LXR ag inactive | hcDAF12 conf inactive
CCN(CC)S(=O)(=O)c1ccc(S(=O)(=O)N2CCC(N3CCCCC3)CC2)cc1	none
O=C(NCC1CCCO1)c1cccc(S(=O)(=O)N2CCCCC2)c1 (stereo not given)	none (no result: AHR activator)
CCOc1ccc(N(C(C)C(=O)N2CCOCC2)S(C)(=O)=O)cc1 (stereo not given)	none
COc1ccc(C(c2c(C)[nH]n(-c3ccccc3)c2=O)c2c(C)[nH]n(-c3ccccc3)c2=O)cc1OC	hcDAF12 agonist 7.5 | LXR ag inactive | hcDAF12 conf inactive
Cc1ccccc1NC(=O)/C(C#N)=C/c1ccc[nH]1	hcDAF12 agonist 11 (no result: AHR activator) | LXR ag inactive | hcDAF12 conf 8.5
CCN1CCN(C(=O)C2CCN(S(=O)(=O)N3CCC4(CC3)OCCO4)CC2)CC1	none
COc1ccccc1-n1cc2ccc([N+](=O)[O-])cc2n1	hcDAF12 agonist 8.6 | LXR ag inactive | hcDAF12 conf 6.6
Cc1[nH]c(C)c(S(=O)(=O)NCCc2ccc(S(N)(=O)=O)cc2)c1C(=O)N1CCCC1	none
COc1cc(C(=O)Nc2cc3c(cc2N2CCCCC2)n(C)c(=O)n3C)cc(OC)c1OC	none
COc1ccc(C(=O)O/N=C(\N)c2ccc(OC)c(OC)c2)c(OC)c1	none (no result: hcDAF12 agonist, hgDAF-12 ag, DAX1 inh-1, ssDAF12 agonist)
COc1ccccc1S(=O)(=O)Nc1cccc(-c2nnc3n2CCCCC3)c1	none
NC(=O)c1ccc(NCCc2cccs2)cc1	none (no result: AHR activator, DAX1 inh-2)
C/C(=N/NC(=O)CN1CCN(S(=O)(=O)c2ccc(C)cc2)CC1)c1ccco1	none
COc1ccc(Cl)cc1NS(=O)(=O)c1cccc(C(=O)NCCCN2CCOCC2)c1	none (no result: AHR activator)

Source: PubChem (The Scripps Research Institute Molecular Screening Center)
